The list is not random: actives were taken first. Their share in the collection is about 21%.
HCV inh: inhibitors of hepatitis C virus infection. Huh7.5.1 HCVcc-Cre infection, luciferase reporter, 44 h. Potency, µM (top dose mostly 41.8 µM), without a hit: top-dose activity change, negative = inhibition, usual class: inhibitors. actives 3.4% (n = 340,000). AID 651820; note: potency is the fitted concentration of half-maximal effect; % is set by controls: 0 for no effect and ±100 for the full control effect
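Antiviral activity was scored by luciferase reporter output from cells infected with HCVcc-Cre (~0.5 moi) in presence of compound, 44 h infection period, cells seeded 1,000/well 4 h prior.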
Pf growth 48h: inhibits P. falciparum growth in the first generation, 48 h; AID 504832; P. falciparum luciferase growth in erythrocytes, 48 h; actives 5.9% (n = 310,000); Potency, µM (series often up to 28.7 µM), for inactives: at the top dose activity change, negative = inhibition, most hits filed as inhibitors; note: potency is the fitted concentration of half-maximal effect; % is set by controls: 0 for no effect and ±100 for the full control effect
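Read-out is firefly luciferase luminescence from an integrated reporter in P. falciparum, so falling signal marks reduced parasite growth. Infected erythrocytes were at 2% hematocrit and 0.1% parasitemia (final) in Albumax-supplemented RPMI 1640.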
Shiga inhibitor: inhibitors of Shiga toxin in Vero cells. Vero cells, Shiga toxin protein synthesis inhibition reporter. actives 9.2% (n = 290,000). inhibition, % at 38.7 µM; in the data active = inhibition mostly above about 28%, no sharp cut-off; inactive = mostly below about 43%; note: 0% is about no effect
AMA1 RON2 block: disrupts binding of P. falciparum AMA1 to RON2. actives 0.2% (n = 360,000). AlphaScreen AMA1-biotinylated RON2 peptide binding. AID 720542. Potency, µM (top dose mostly 58.2 µM), for inactives: at the highest dose activity change, negative = inhibition, usual class: inhibitors;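 note: potency is the fitted concentration of half-maximal effect; 0% = vehicle wells and -100% = peptide control; nearly all actives have a fitted effect of over 45% in size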
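AMA1 (3D7) with his tag at 25 nM final met compounds first, then biotinylated RON2 peptide at 25 nM; detection used donor plus acceptor beads, 10 µg/mL apiece, read by AlphaScreen after 30 min at room temperature.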
CHX counter: counter-screen for Shiga toxin inhibitors: cycloheximide protein synthesis inhibition. max response, %. AID 2314. cell reporter, cycloheximide protein synthesis inhibition counterscreen. actives 12% (n = 300,000); in the data active = max response mostly above about 13%, no sharp cut-off; inactive = mostly below about 14%; note: read at 38.3 µM for the half of the compounds with a filed dose; 0% is about no effect
Pf growth 96h: P. falciparum growth inhibition at 96 hours | P. falciparum luciferase reporter growth, 96 h | actives 6.9% (n = 320,000) | AID 504834 | Potency, µM (series often up to 28.7 µM), for inactives: at the highest dose activity change, negative = inhibition, actives largely listed as inhibitors; note: potency is the fitted concentration of half-maximal effect; % is set by controls: 0 for no effect and ±100 for the full control effect
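96 h incubation, 37 C, 5% CO2, of luciferase-reporter P. falciparum-infected RBCs (2% hematocrit, 0.05% parasitemia final) with test compounds; endpoint luminescence.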
The depositor's hits bear a star; ? = inconclusive; . = no result shown; [ ] = another dose, or the depositor's remark. Unless noted, calls come from the whole dose curve; as a rule, active = well fitted curve in the direction sought with a large enough effect; inconclusive = small, poorly fitted or top-dose-only effect, or another doubt; inactive = no such curve, though single readings can be large; an effect the other way counts as inactive or inconclusive.

SMILES	HCV inh	Pf growth 48h	Shiga inhibitor	AMA1 RON2 block	CHX counter	Pf growth 96h
COc1ccccc1OCCSc1nc2ccc([N+](=O)[O-])cc2s1	-28%	6%	-11	?	10*	?
O=C(N/N=C/C(Br)=C/c1ccccc1)c1cc(-c2ccco2)[nH]n1	?	-10%	39*	28%	8	7%
COc1ccc(O)c(C(=O)CC(=O)c2cccnc2)c1	?	.	.	78%	.	.
CCN1CCCC1CNC(=O)c1cc(COc2ccc(C)c(C)c2)on1 (centres undefined)	?	-25%	53*	8%	32*	13µM*
CC1CN(S(=O)(=O)c2cccc(C(=O)N3CCC(C(N)=O)CC3)c2)CC(C)O1 (centres undefined)	0%	.	.	-3%	.	.
CC1CCCCC1NC(=O)c1ccc(S(=O)(=O)NCc2ccco2)cc1 (centres undefined)	-6%	?	62*	0%	40*	?
COc1ccccc1N1CCN(CCS(=O)(=O)c2cc(Cl)ccc2Cl)CC1	.	.	.	1%	.	.
N/C(=N\OC(=O)c1ccco1)c1ccc(Cl)cc1	19%	86%	84*	10%	62*	65%
Cc1csc2nc(CSc3nncn3-c3ccccc3)c(Br)n12	12%	-1%	-6	-3%	-2	.
O=C(Cn1ncc(Cl)c(Cl)c1=O)Nc1ccc2c(c1)OCO2	?	-15%	.	-10%	.	-4%
Fc1ccc2c(c1)C(c1ccncc1)=NNC(c1ccc(Cl)cc1)=N2	?	?	18	2%	3	?
CCCCc1nnc(NC(=O)CSCc2cc(=O)n3cc(C)sc3n2)s1	3%	-8%	4	-10%	-2	?
O=S(=O)(NCCCCNS(=O)(=O)c1ccc(F)cc1)c1ccc(F)cc1	15%	.	.	6%	.	.
COC(=O)c1ccc(NC(=O)C[n+]2ccccc2)cc1	10%	-5%	10	0%	2	13µM*
O=S1(=O)CC(N2CCCCC2)CN1Cc1cn(Cc2ccc(C(F)(F)F)cc2)nn1 (centres undefined)	.	.	.	-5%	.	.
Cc1[nH]c(=O)[nH]c(=O)c1NC(=O)c1sc2nc3c(C)cccc3cc2c1N	?	10%	-3	-12%	-4	4.7µM*
N/C(=N/OCC(=O)Nc1cccc2ccccc12)c1nonc1N	-18%	-5%	-8	-4%	-2	?
Cc1sc2nc(CN3CCOCC3)nc(N3CCN(S(=O)(=O)c4ccccc4)CC3)c2c1C	-1%	9.3µM*	.	-12%	.	?
CC(C)c1ccc(NC(=O)Nc2nc(C(N)c3ccccc3Cl)cs2)cc1 (centres undefined)	.	.	.	73%	.	.
CN(Cc1nccn1C)C(=O)CC1C(=O)NCCN1Cc1ccc(F)cc1Cl (centres undefined)	.	27%	-7	26%	-1	0%
CCN(CC)c1ccc(S(=O)(=O)N2CCOCC2)cc1NC(=O)CSc1n[nH]c(N)n1	7%	8%	44*	10%	45*	1%
C/C(=N\NC(=O)c1ccccc1F)c1ccc2c(c1)Nc1ccccc1S2	?	-12%	65*	11%	34*	?
Clc1ccccc1CSc1nc2ccncc2[nH]1	-2%	.	66	10%	21*	?
O=[N+]([O-])c1ccccc1Nc1cccnc1	?	4%	.	4%	.	23%
CCC1(c2ccc(F)cc2)NC(=O)N(CC(=O)Nc2ccc(C)c(S(=O)(=O)N3CCOCC3)c2)C1=O (centres undefined)	-24%	18%	-6	-3%	8	-29%
SMILES	HCV inh	Pf growth 48h	Shiga inhibitor	AMA1 RON2 block	CHX counter	Pf growth 96h
CCCN(Cc1ccccc1)C(=O)Nc1ccc2c(c1)nnn2C	18%	3%	40*	2%	19*	-9%
CCOCCCn1c(SCC(=O)Nc2ccc3[nH]c(=O)[nH]c3c2)nc2ccccc2c1=O	?	12%	.	12%	.	12%
CC1(C(=O)NS(=O)(=O)c2ccccc2OC(F)(F)F)CCN1C(=O)c1ccco1 (centres undefined)	.	.	.	2%	.	.
CCCc1nc(N2CCN(S(=O)(=O)c3ccc(Cl)cc3)CC2)c2c(C)c(C)sc2n1	14%	?	4	-12%	-2	?
CN=C1N[C@H](c2ccccc2)N(c2ccccc2)S1	.	.	28	.	27*	.
COc1ccc(CCNC(=O)CCc2cn(C)c3ccccc23)c(OC)c1OC	?	12µM*	-2	6%	1	?
O=C1CCN(CCc2ccccc2)CCN1C(CSc1ccc(Br)cc1)c1ccccc1 (centres undefined)	.	.	41	.	33*	.
Cn1c(CSc2nc3ccccc3s2)n[nH]c1=S	-3%	46%	18	59%	15*	-3%
CCN1CCN(C(=O)/C=C/c2ccccc2[N+](=O)[O-])CC1	-1%	13%	29	-3%	14	6%
CC(C)OC(=O)c1ccc(NC(=O)C2C3CC4OC(=O)C2C4C3)cc1 (centres undefined)	-7%	234%	60*	-6%	33*	.
CNc1oc(-c2ccco2)nc1C#N	4%	12%	21	0%	0	.
Cc1ccc(C(=O)N2CCN(c3ncnc4c(-c5ccccc5)nsc34)CC2)cc1	.	21%	18	.	12	1.5µM*
Fc1ccccc1N1CCN(C2CCN(Cc3c[nH]c4ccccc34)CC2)CC1	?	.	16	24%	24	3.7µM*
CSC[C@H]1CN(c2ccccc2)C(=O)[C@@H]1CC(=O)Nc1ccccc1	.	.	.	-8%	.	.
O=C(/C=C/c1cccs1)N1CCC2(CC1)Oc1ccc(Cl)cc1C(=O)C21CC(c2ccccc2)=NO1 (centres undefined)	-16%	13µM*	7	?	-2	?
O=C(Nc1cccc(S(=O)(=O)NC2=NCCC2)c1)c1ccccc1	-1%	.	.	-16%	.	.
Cc1ccc(C(=O)CN2C(=O)NC3(CCc4ccccc43)C2=O)s1 (centres undefined)	-19%	?	.	-11%	.	?
CCCCCC[n+]1c(-c2ccc(Cl)cc2Cl)csc1Nc1ccccc1	7%	1.2µM*	-3	-5%[2.32 µM]	-6	?

Bioassay records: PubChem, National Center for Advancing Translational Sciences (NCATS)
